Measured values taken from PubChem BioAssay (Tox21).
Inconclusive results are not listed. Values without a mark were called inactive. Calls come from the whole dose curve; as a rule, active = well fitted cell-killing curve with a large enough effect in the repeat runs; inconclusive = weak or mixed curves, or effect the other way; inactive = no such curve, though single readings can be large or run the other way.

Assay: qHTS assay to identify small molecule antagonists of the retinoid-related orphan receptor gamma (ROR-gamma) signaling pathway - cell viability counter screen (AID 1159520); note: nearly all actives have a fitted effect of over 50% in size
Conditions: Tet-on RORgamma CHO cells viability, ATP luminescence, 16 h; series mostly up to 92.4 µM; activity, negative = cytotoxicity: at the top concentration
Description: U.S. Tox21 Program National Center for Advancing Translational Sciences [NCATS] NIH Chemical Genomics Center [NCGC] U.S. Environmental Protection Agency [EPA] National Institutes of Environmental Health Sciences [NIEHS] National Toxicology Program [NTP] U.S. Food and Drug Administration [FDA] Tox21 Assay Overview: Nuclear steroid hormone receptors are involved in many biological processes including inflammatory responses, cell proliferation, and apoptosis. Environmental factors or compounds disrupting these nuclear receptor pathways and gene expression may promote susceptibility to immunotoxicants and autoimmune diseases. One important group of these expression factors are the retinoid-related orphan receptors. To assess compounds that may interfere with the retinoid-related orphan receptor gamma (ROR-gamma) transcription factor, a cell-based luciferase assay was used. The CHO cell-based assay utilizes a TET-inducible ROR expression factor and ROR response element-LUC reporter gene. Reporter gene activity was induced using Doxycycline Hyclate and measured after 16 hr incubation. Tet-on ROR gamma CHO cells were used to screen against the Tox21 10K compound library for cytotoxicity by measuring the viability of the cells based on the quantitation of the ATP.
Tox21 Assay Protocol Summary: Tet-on ROR gamma CHO cells were dispensed at 1,000 cells in 4 uL of culture medium per well into white wall/solid bottom 1536-well plates using a Multidrop Combi (Thermo Scientific, Waltham, MA) dispenser. Following incubation at 37 C and 5% CO2 for 4 hr, 23 nL of compounds dissolved in DMSO, positive controls or DMSO only were transferred by a Pintool station (Kalypsys, San Diego, CA) and after 2 hr incubation at 37 C, one ul of 1 uM (final concentration) of Doxycycline Hyclate was added to all the wells by using a Flying Reagent Dispenser (FRD) (Aurora Discovery, San Diego, CA). After 16 hr incubation at 37 C and 5% CO2, 5 uL of CellTiter-Glo reagent (Promega Corporation, Madison, WI) was added to each assay plate using FRD. After 30 min incubation at room temperature, luminescence was quantified on a ViewLux plate reader (Perkin Elmer, Waltham, MA).
% is set by controls: 0 for no effect and ±100 for the full control effect.

SMILES	activity, negative = cytotoxicity
CO[Si](C)(OC)c1ccccc1	-0.296%
CN1CCN(c2cc3c(nn2)Oc2ccccc2N3C)CC1	0.179% [at 19 µM]
CN(C)[C@@H]1C(=O)C(C(=O)NCN2CCCC2)=C(O)[C@@]2(O)C(=O)C3=C(O)c4c(O)cccc4[C@@](C)(O)C3C[C@@H]12 (stereo not given in full)	-2.81% [at 42.5 µM]
CC(C)(C)C(=O)c1ccccc1	-6.2%
C[C@H]1C[C@H]2[C@@H]3CCC4=CC(=O)C=C[C@]4(C)[C@H]3C(=O)C[C@]2(C)[C@@]1(O)C(=O)CO	1.47% [at 42.5 µM]
O=C(O)CNC(=O)c1ccc(CO)o1	-14.3%
CCOCC(C)O (stereo not given)	7.83%
Cc1nc(C2CCCCC2)c(-c2ccc(S(N)(=O)=O)c(F)c2)o1	-6.21% [at 42.5 µM]
O=C1c2ccccc2C(=O)c2cc(O)ccc21	-0.445%
C=CCCC(=O)O	2.8%
CCCCN(CCC(=O)OCC)C(C)=O	4.09%
CCCC(C)C(=O)OCC (stereo not given)	10.7%
Cc1onc(-c2c(Cl)cccc2Cl)c1C(=O)Cl	-4.74% [at 42.5 µM]
Nc1ccn([C@@H]2O[C@H](CO)[C@@H](O)C2(F)F)c(=O)n1	-10.3% [at 42.5 µM]
CCCc1ncc(C[n+]2ccccc2C)c(N)n1	-1.03% [at 42.5 µM]
COc1ccnc(CS(=O)c2nc3cc(OC(F)F)ccc3[nH]2)c1OC (stereo not given)	7.18%
CC12CCC(C(=O)C1=O)C2(C)C (stereo not given)	3.91%
COc1cc(C(=O)NCc2ccc(OCCN(C)C)cc2)cc(OC)c1OC	2.83% [at 42.5 µM]
CC(COc1ccccc1)NN (stereo not given)	1.47% [at 42.5 µM]
O=S(=O)(O)c1cccc2ccccc12	1.87%

SMILES	activity, negative = cytotoxicity
NCCCC[C@H](N[C@@H](CCc1ccccc1)C(=O)O)C(=O)N1CCC[C@H]1C(=O)O	1.59% [at 42.5 µM]
CO[C@@]1(NC(=O)CSC[C@@H](N)C(=O)O)C(=O)N2C(C(=O)O)=C(CSc3nnnn3C)CS[C@@H]21	6.18% [at 42.5 µM]
CN(C)C(=O)Oc1ccc[n+](C)c1	5.85% [at 42.5 µM]
CCCCCCCCCC[N+](C)(C)[O-]	6.34%
CC(C)C(=O)OC(=O)C(C)C	-15.7%
C1CCC2=NCCCN2CC1	-6.02%
O=C(O)c1cn(C2CC2)c2cc(N3CCNCC3)c(F)cc2c1=O	4.15% [at 42.5 µM]
CCOc1ccccc1OCC	-5.51%
COC(=O)C1=C(C)NC(C)=C(C(=O)OC(C)C)C1c1cccc2nonc12 (stereo not given)	-5.46% [at 42.5 µM]
CC(=O)NC(=O)c1ccccc1O	-6.33% [at 42.5 µM]
CC(C)CC(C)(N)C#N (stereo not given)	-0.391%
CCC(C)(CN(C)C)OC(=O)c1ccccc1 (stereo not given)	4.96% [at 42.5 µM]
CC(=O)N[C@H]1[C@H]([C@H](O)[C@H](O)CO)OC(C(=O)O)=C[C@@H]1N=C(N)N	5.35% [at 42.5 µM]
CC1(C)[C@@H]2CC[C@@]1(C)[C@H](O)C2	6.91%
O=C(c1ccccc1)C1(O)CCCCC1	2.97%
CC(C)(CCC(=O)O)C(=O)O	2.62%
NC(CCC(=O)O)C(=O)O (stereo not given)	0.223%
CO[C@@]1(NC(=O)C(C(=O)O)c2ccc(O)cc2)C(=O)N2C(C(=O)O)=C(CSc3nnnn3C)CO[C@@H]21 (stereo not given in full)	1.78% [at 42.5 µM]
CNCC(O)c1ccc(O)c(O)c1 (stereo not given)	2.14% [at 42.5 µM]
C=COC(=O)C(C)(CC)CCC(C)C (stereo not given)	2.83%
